HSF1 activator: HSF-1 activators, primary screen, NIH3T3-HGL cells, MG132 stress, luminescence, single point; NIH3T3-HGL HSF-1 luciferase reporter, 8 h; 100% = twice DMSO control signal; activation, % at 9 µM; 300,000 tested, 1.7% active;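 active means mean replicate activation of at least 50% with a set share of replicates each reaching 50%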
Dyrk1A ADPGlo: rat Dyrk1A kinase inhibitors, primary screen, biochemical, single point, plate reader; Dual specificity tyrosine-phosphorylation-regulated kinase 1A (Rattus norvegicus), Q63470; ADP-Glo luminescence, NFATc1 peptide; inhibition, % at 12.5 µM; 310,000 tested, 0.43% active; AID 504441, 2011; in the data active means inhibition above about 50%
GC-A act: GC-A stimulated cGMP production enhancers – HEK293 GC-A cells, cGMP TR-FRET, EC30 ANP, primary screen; Atrial natriuretic peptide receptor 1 (Homo sapiens), P16066; 0% at EC30 ANP, 100% saturating ANP; AID 1671463, 2021; 370,000 tested, 0.14% active; activation, % at 10 µM; in the data active means activation above about 40%
GC-B act: human GC-B receptor activators, primary screen, HEK293 GC-B cells, cGMP TR-FRET, EC30 CNP | Atrial natriuretic peptide receptor 2 (Homo sapiens), P20594 | AID 1920062, 2024 | activation, % at 10 µM | 370,000 tested, 0.11% active | 0% at EC30 CNP, 100% saturating CNP;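 active means activation at 10 µM reaching about 35% in either raw or pattern-adjusted values, limit read from the data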
HSF1 inh: HSF1 inhibitors in luciferase reporter cells, primary screen, cell-based, NIH3T3, luminescence; 300,000 tested, 0.77% active; activity change, negative = inhibition, % at 7.5 µM (by protocol); NIH3T3-HGL HSE-luciferase, MG132-induced, luminescence 8 h; hits give low values;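 active means more than half of replicate wells show activity change below -50%, luminescence cut by over half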;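 further: luciferase reports HSF-1 transcriptional activity via heat shock element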
aDG glyco up: activators of alpha-DG glycosylation, primary screen, uHTS, Pro5-aDG cells, AlphaScreen. alpha-DG glycosylation AlphaScreen (IIH6); 0% Pro5, 100% B10-LARGE cell signal. activation, % at 10 µM. 360,000 tested, 0.22% active. AID 624168, 2012;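 active means activation of at least 8% versus controls, or a plate z-score of at least 8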;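 further: Pro5 are CHO cells carrying HIG-tagged alpha-DG that lacks glycosylation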
Of the large screens only hits and unclear results are named; the others gave an inactive call. This is a sample that favours compounds with a hit; in the whole collection about 2.5% have one here.

CC1CCN(c2c(NCC3CCC(C(=O)Nc4ccccn4)CC3)c(=O)c2=O)CC1 (stereo unspecified)	none
CCOc1ccc(CN(C)C(=O)CNC(=O)c2ccc3ccccc3c2)cc1OC	HSF1 activator 84
CCOC(=O)CC[C@@H]1CC[C@]2(CCCN(Cc3ccc(OC)cc3)C2)O1	none (no result: HSF1 activator, Dyrk1A ADPGlo, HSF1 inh, aDG glyco up)
COc1cc2nc(NC(=O)c3ccc(Cl)cc3)sc(=O)c2cc1OC	HSF1 activator 57
O=C(c1ccccc1)N1CCN(c2ncccn2)CC1	none
CC(=O)C1=C(C)OC2(O)c3ccccc3C(=O)C12O (stereo unspecified)	HSF1 activator 59.1 (no result: Dyrk1A ADPGlo)
Clc1ccc(SCc2cn3ccsc3n2)cc1	HSF1 activator 111.0
CCCCCCCCN1C(=O)[C@H](CC(=O)NCc2ccccc2)C[C@@]2(C(=O)OCC)CCC=C12	none (no result: HSF1 activator, Dyrk1A ADPGlo, HSF1 inh)
Cc1oc(S(=O)(=O)N(C)C)cc1C(=O)Nc1ccc(Cl)cc1	HSF1 activator 55
COC(=O)/C(=C/c1cccnc1)NC(=O)c1ccccc1	HSF1 activator 92
O=C(Nc1ccc(Br)cc1)Nc1ccccc1Cl	HSF1 activator 58
N#CC(=C1CCCC1)c1nc(-c2ccccc2)cs1	HSF1 activator 86
O=C(NCCc1cccc(Cl)c1)c1cc2ccccc2oc1=O	HSF1 activator 278 (no result: GC-A act, GC-B act)
Cc1c(OCC(=O)N2CCC(C(N)=O)CC2)ccc2c1oc(=O)c1ccccc12	none
Cc1ccc(S(=O)(=O)CCC(=O)c2ccc(F)cc2)cc1	GC-A act 71
COc1ccc(CCCC(=O)NC2CCCCC2C)c(C)c1 (stereo unspecified)	none (no result: Dyrk1A ADPGlo)
CCn1nnc(NC(=O)c2cccnc2Cl)n1	none
C(=N\C(/N=C/c1ccco1)c1ccco1)/c1ccco1	HSF1 activator 81
Cc1ccc(NC(=O)CS(=O)CC(=O)NCC2OCCc3ccccc32)c(C)c1 (stereo unspecified)	none
O=C(NNC(=O)C1C2C=CC(C2)C1C(=O)O)c1ccccc1 (stereo unspecified)	none
COc1ccccc1C(=O)Nc1nc2ccccc2[nH]1	HSF1 inh -83.0
Cc1cc(NC(=O)OC2CCCCC2)ccc1[N+](=O)[O-]	HSF1 activator 71
O=C(N/N=C/C(Br)=C/c1ccccc1)C(O)c1ccccc1 (stereo unspecified)	HSF1 activator 61 (no result: Dyrk1A ADPGlo)
CSc1ccccc1C(=O)Nc1cccc(N(C)S(C)(=O)=O)c1	none
COC(=O)c1nn(-c2ccc3c(c2)CCN3C(C)=O)cc1O	HSF1 inh -58.4
C1=C\CCC2(OCCO2)C2(CC/1)OCCO2	none (no result: HSF1 activator, Dyrk1A ADPGlo, HSF1 inh)
OC(COc1ccc2cc(Br)ccc2c1)CN1CCCC1 (stereo unspecified)	aDG glyco up 4.7
COc1cccc(/C=N/NC(=O)c2cnccn2)c1OC	none (no result: Dyrk1A ADPGlo)
CCN(CC)c1ccc(/C=N/Nc2nc3ccccc3[nH]2)c(O)c1	HSF1 activator 169
COc1ccc(NS(=O)(=O)c2ccc3nc(COc4cccc5ccccc45)[nH]c3c2)cc1	none
Cc1cccc(NC2=C/C(=N/S(=O)(=O)c3cccs3)c3ccccc3C2=O)c1	none (no result: HSF1 activator, HSF1 inh)
O=C(NNc1ccccc1)Nc1cc(Cl)ccc1Cl	none (no result: HSF1 activator, HSF1 inh)
